# Data as given in PubChem BioAssay (NCATS).
# Results filed as inconclusive are left out. A call without a number means that no potency is given here. Activity calls are given as the source filed them. Calls come from the whole dose curve; as a rule, active = well fitted curve in the direction sought with a large enough effect; inconclusive = small, poorly fitted or top-dose-only effect, or another doubt; inactive = no such curve, though single readings can be large; an effect the other way counts as inactive or inconclusive.
# Assay: qHTS of pediatric cancer cell lines to identify multiple opportunities for drug repurposing: Primary screen for MG 63 (6-TG R) cells (AID 1347105); note: nearly all actives have a fitted effect of over 50% in size
# Details: MG 63 (6-TG R) viability, CellTiter-Glo, 48 h; series mostly up to 46 µM
# Method in brief: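 Luminescence from CellTiter-Glo served as readout of metabolically active cells after 48 h compound exposure. Titrations: MIPE 11-point, from 0.78 nM; NPC 8-point, from 0.59 nM (final). Concentration-response curves came straight from the primary screen.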
# Potency is the fitted concentration of half-maximal effect.
row,SMILES,Potency
1,O=C1NC(O)CCN1[C@@H]1O[C@H](CO)[C@H](O)[C@H]1O (stereo partly specified),inactive
2,C[C@]12C=CC(=O)N[C@@H]1CC[C@H]1[C@H]3CC[C@@H](C(=O)Nc4cc(C(F)(F)F)ccc4C(F)(F)F)[C@@]3(C)CC[C@@H]12,inactive
3,CCn1c(=O)c2c(nc(C=Cc3ccc(OC)c(OC)c3)n2C)n(CC)c1=O,inactive
4,CC(C(C)N1CC(=O)NC(=O)C1)N1CC(=O)NC(=O)C1 (stereo unspecified),inactive
5,Cn1cnc2c(F)c(Nc3ccc(Br)cc3F)c(C(=O)NOCCO)cc21,inactive
6,CC(C)N(CC[C@H](c1ccccc1)c1cc(CO)ccc1O)C(C)C,inactive
7,C=C[C@@H]1CN2CCC1C[C@H]2[C@H](O)c1ccnc2ccc(OC)cc12 (stereo partly specified),inactive
8,CC1(C)[C@H](O[C@H]2O[C@H](C(=O)O)[C@@H](O)[C@H](O)[C@H]2O[C@@H]2O[C@H](C(=O)O)[C@@H](O)[C@H](O)[C@H]2O)CC[C@@]2(C)[C@H]1CC[C@]1(C)[C@H]2C(=O)C=C2[C@H]3C[C@@](C)(C(=O)O)CC[C@]3(C)CC[C@]21C,inactive
9,Cc1ccc(O)c(C(CCN(C(C)C)C(C)C)c2ccccc2)c1 (stereo unspecified),inactive
10,CCCCCCCCCCCC(CC1OC(=O)C1CCCCCC)OC(=O)C(CC(C)C)NC=O (stereo unspecified),inactive
11,C[C@@]12C(=O)OC(=O)[C@@]1(C)C1CCC2O1,1870 nM (active)
12,C[C@@H]1CC[C@@]2(OC1)OC1CC3C4CC=C5CC(O)CCC5(C)C4CCC3(C)C1[C@@H]2C (stereo partly specified),inactive
13,CS(=O)(=O)N1CCc2c(-c3cnc(N)nc3)nc(N3CCOCC3)nc21,118 nM (active)
14,COC(=O)[C@@H]1[C@H]2C[C@@H]3c4[nH]c5ccccc5c4CCN3C[C@@H]2CC[C@@H]1O,inactive
15,O=C(Nc1ccc(Oc2ccnc3[nH]ccc23)c(F)c1)c1cccn(-c2ccc(F)cc2)c1=O,inactive
16,CC[C@H]1OC(=O)[C@H](C)[C@@H](O[C@H]2C[C@@](C)(OC)[C@@H](O)[C@H](C)O2)[C@H](C)[C@@H](O[C@@H]2O[C@@H](C)C[C@H](N(C)C)[C@@H]2O)[C@](C)(O)C[C@@H](C)C(=O)[C@H](C)[C@@H](O)[C@]1(C)O,inactive
17,C=CC(=O)Nc1cccc(Nc2nc(NC3CCC(N(C)C)CC3)nc3c2ncn3C(C)C)c1 (stereo unspecified),469 nM (active)

row,SMILES,Potency
1,CC(Oc1ccc(O)cc1)(P(=O)(O)O)P(=O)(O)O,inactive
2,C[C@@H](Cc1cc2c(c(C(N)=O)c1)N(CCCO)CC2)NCCOc1ccccc1OCC(F)(F)F,inactive
3,COc1ccc(C(C)=O)c(O)c1,inactive
4,C[C@@H]1[C@H](C)CC[C@]2(C(=O)O)CC[C@]3(C)C(=CC[C@@H]4[C@@]5(C)C[C@@H](O)[C@H](O)[C@@](C)(CO)[C@H]5CC[C@]43C)[C@@H]12,inactive
5,N#CNC(=NCCCCCCOc1ccc(Cl)cc1)Nc1ccncc1,14800 nM (active)
6,C[C@H]1COc2c(N3CCN(C)CC3)c(F)cc3c(=O)c(C(=O)O)cn1c23,inactive
7,CC(C)C[C@H](NC(=O)CNC(=O)c1cc(Cl)ccc1Cl)B1OC(=O)CC(CC(=O)O)(C(=O)O)O1 (stereo partly specified),148 nM (active)
8,CCNC(=O)c1cc2c(-c3cc(OCCN4CCCC4)c(Cl)cc3Cl)nc(N)nc2s1,14800 nM (active)
9,CNC(=O)c1cccc(-c2ccc3c(N4CCOC[C@H]4C)nc(N4CCOC[C@H]4C)nc3n2)c1,29.6 nM (active)
10,CCCCCCCCCCCCc1ccc(S(=O)(=O)Nc2nncs2)cc1,inactive
11,Cn1cc(C=CC(=O)c2cccc(F)c2)cc1C=CC(=O)NO,inactive
12,C=C1CCC2[C@](C)(CO)C(O)CC[C@]2(C)C1CC=C1C(=O)OCC1O (stereo partly specified),inactive
13,NC(=NCCCCCCN=C(N)N=C(N)Nc1ccc(Cl)cc1)N=C(N)Nc1ccc(Cl)cc1,14800 nM (active)
14,c1coc(CNc2ncnc3nc[nH]c23)c1,inactive
15,CCCCCCCN(CC)CCCC(O)c1ccc(NS(C)(=O)=O)cc1 (stereo unspecified),inactive
16,COc1ccc2cc([S+]([O-])Cc3ncc(C)c(OC)c3C)nc2c1,inactive
17,CC(=O)O[C@H]1C[C@@H]2CC[C@H]3[C@H]4C[C@H]([N+]5(C)CCCCC5)[C@@H](OC(C)=O)[C@@]4(C)CC[C@@H]3[C@@]2(C)C[C@H]1[N+]1(C)CCCCC1,inactive

# Assay: qHTS of pediatric cancer cell lines to identify multiple opportunities for drug repurposing: Primary screen for control Hh wild type fibroblast cells (AID 1347106); note: nearly all actives have a fitted effect of over 55% in size
# Details: Hh wild-type fibroblast viability, CellTiter-Glo luminescence, 48 h; series mostly up to 46 µM
# Method in brief: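 Cells (500-1,000/well) in growth media were settled 5 h at 37 degrees C, then given compounds for 48 h. Viability was read as CellTiter-Glo luminescence. Primary runs used MIPE at 11 points (0.78 nM-46 µM) and NPC at 8 points (0.59 nM-46 µM); follow-ups used 11 points.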
row,SMILES,Potency
1,O=C1NC(O)CCN1[C@@H]1O[C@H](CO)[C@H](O)[C@H]1O (stereo partly specified),inactive
2,C[C@]12C=CC(=O)N[C@@H]1CC[C@H]1[C@H]3CC[C@@H](C(=O)Nc4cc(C(F)(F)F)ccc4C(F)(F)F)[C@@]3(C)CC[C@@H]12,inactive
3,CCn1c(=O)c2c(nc(C=Cc3ccc(OC)c(OC)c3)n2C)n(CC)c1=O,inactive
4,CC(C(C)N1CC(=O)NC(=O)C1)N1CC(=O)NC(=O)C1 (stereo unspecified),inactive
5,Cn1cnc2c(F)c(Nc3ccc(Br)cc3F)c(C(=O)NOCCO)cc21,inactive
6,C=C[C@@H]1CN2CCC1C[C@H]2[C@H](O)c1ccnc2ccc(OC)cc12 (stereo partly specified),inactive
7,CC1(C)[C@H](O[C@H]2O[C@H](C(=O)O)[C@@H](O)[C@H](O)[C@H]2O[C@@H]2O[C@H](C(=O)O)[C@@H](O)[C@H](O)[C@H]2O)CC[C@@]2(C)[C@H]1CC[C@]1(C)[C@H]2C(=O)C=C2[C@H]3C[C@@](C)(C(=O)O)CC[C@]3(C)CC[C@]21C,inactive
8,C[C@H](NC(=O)Cc1cc(F)cc(F)c1)C(=O)N[C@H](C(=O)OC(C)(C)C)c1ccccc1,inactive
9,Cc1ccc(O)c(C(CCN(C(C)C)C(C)C)c2ccccc2)c1 (stereo unspecified),inactive
10,C[C@@H]1CC[C@@]2(OC1)OC1CC3C4CC=C5CC(O)CCC5(C)C4CCC3(C)C1[C@@H]2C (stereo partly specified),inactive
11,CS(=O)(=O)N1CCc2c(-c3cnc(N)nc3)nc(N3CCOCC3)nc21,inactive
12,COC(=O)[C@@H]1[C@H]2C[C@@H]3c4[nH]c5ccccc5c4CCN3C[C@@H]2CC[C@@H]1O,inactive
13,O=C(Nc1ccc(Oc2ccnc3[nH]ccc23)c(F)c1)c1cccn(-c2ccc(F)cc2)c1=O,inactive
14,CC[C@H]1OC(=O)[C@H](C)[C@@H](O[C@H]2C[C@@](C)(OC)[C@@H](O)[C@H](C)O2)[C@H](C)[C@@H](O[C@@H]2O[C@@H](C)C[C@H](N(C)C)[C@@H]2O)[C@](C)(O)C[C@@H](C)C(=O)[C@H](C)[C@@H](O)[C@]1(C)O,inactive
15,C=CC(=O)Nc1cccc(Nc2nc(NC3CCC(N(C)C)CC3)nc3c2ncn3C(C)C)c1 (stereo unspecified),2350 nM (active)
16,CC(Oc1ccc(O)cc1)(P(=O)(O)O)P(=O)(O)O,inactive

row,SMILES,Potency
1,C[C@@H](Cc1cc2c(c(C(N)=O)c1)N(CCCO)CC2)NCCOc1ccccc1OCC(F)(F)F,inactive
2,COc1ccc(C(C)=O)c(O)c1,inactive
3,C[C@@H]1[C@H](C)CC[C@]2(C(=O)O)CC[C@]3(C)C(=CC[C@@H]4[C@@]5(C)C[C@@H](O)[C@H](O)[C@@](C)(CO)[C@H]5CC[C@]43C)[C@@H]12,inactive
4,N#CNC(=NCCCCCCOc1ccc(Cl)cc1)Nc1ccncc1,inactive
5,C[C@H]1COc2c(N3CCN(C)CC3)c(F)cc3c(=O)c(C(=O)O)cn1c23,inactive
6,CC(C)C[C@H](NC(=O)CNC(=O)c1cc(Cl)ccc1Cl)B1OC(=O)CC(CC(=O)O)(C(=O)O)O1 (stereo partly specified),1050 nM (active)
7,CCNC(=O)c1cc2c(-c3cc(OCCN4CCCC4)c(Cl)cc3Cl)nc(N)nc2s1,inactive
8,CCCCCCCCCCCCc1ccc(S(=O)(=O)Nc2nncs2)cc1,inactive
9,Cn1cc(C=CC(=O)c2cccc(F)c2)cc1C=CC(=O)NO,inactive
10,C=C1CCC2[C@](C)(CO)C(O)CC[C@]2(C)C1CC=C1C(=O)OCC1O (stereo partly specified),inactive
11,NC(=NCCCCCCN=C(N)N=C(N)Nc1ccc(Cl)cc1)N=C(N)Nc1ccc(Cl)cc1,8330 nM (active)
12,c1coc(CNc2ncnc3nc[nH]c23)c1,inactive
13,CCCCCCCN(CC)CCCC(O)c1ccc(NS(C)(=O)=O)cc1 (stereo unspecified),inactive
14,CC(C=CC=C(C)C=CC1=C(C)CCCC1(C)C)=CC=CC=C(C)C=CC=C(C)C=CC1=C(C)CCCC1(C)C,inactive
15,COc1ccc2cc([S+]([O-])Cc3ncc(C)c(OC)c3C)nc2c1,inactive
16,CC(=O)O[C@H]1C[C@@H]2CC[C@H]3[C@H]4C[C@H]([N+]5(C)CCCCC5)[C@@H](OC(C)=O)[C@@]4(C)CC[C@@H]3[C@@]2(C)C[C@H]1[N+]1(C)CCCCC1,inactive
